# Laboratory results from PMC8384837, “Expanding the binding specificity for RNA recognition by a PUF domain”.
# Experiments:
# Experiment in all cases: yeast three-hybrid, YBZ-1, SC-Leu-His + 0.5 mM 3-AT, 4 days
# Settings in all cases: tags: N-Gal4 AD-HA kept; label: inside an RPR1-promoter hybrid RNA with tandem MS2 sites; ssRNA
# PUM1 PUF domain R1-RQQ = PUM1 PUF domain R1-RQQ (Homo sapiens, UniProt Q14671 828-1176, S863R;R864Q)
# Procedure, shortened: (§1)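 Pumilio-1 PUF domain libraries, randomized at the three base-contacting residues of each repeat, were co-expressed with matching RNA elements from a centromeric plasmid in strain YBZ-1, which carries a LexA–MS2 coat fusion and a HIS3 reporter. Transformants grew for four days on SC-Leu (input) or on SC-Leu-His + 0.5 mM 3-AT (selection), and the repeat regions were PCR-amplified and Illumina-sequenced. The interaction score is the log change in variant frequency from input to selection. That logarithm is base 2, with a pseudocount of 1 where a variant was absent.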
# PUM1 PUF domain R1-RNS = PUM1 PUF domain R1-RNS (Homo sapiens, UniProt Q14671 828-1176, S863R;R864N;Q867S)
# Procedure, shortened: as §1
# PUM1 PUF domain R1-YAR = PUM1 PUF domain R1-YAR (Homo sapiens, UniProt Q14671 828-1176, S863Y;R864A;Q867R)
# Procedure, shortened: as §1
# PUM1 PUF domain R1-TFE = PUM1 PUF domain R1-TFE (Homo sapiens, UniProt Q14671 828-1176, S863T;R864F;Q867E)
# Procedure, shortened: as §1
# PUM1 PUF domain R6-AFS = biological target: T1, PUM1 PUF domain R6-AFS (Homo sapiens, UniProt Q14671 828-1176, N1043A;Y1044F;Q1047S)
# T1 sequence: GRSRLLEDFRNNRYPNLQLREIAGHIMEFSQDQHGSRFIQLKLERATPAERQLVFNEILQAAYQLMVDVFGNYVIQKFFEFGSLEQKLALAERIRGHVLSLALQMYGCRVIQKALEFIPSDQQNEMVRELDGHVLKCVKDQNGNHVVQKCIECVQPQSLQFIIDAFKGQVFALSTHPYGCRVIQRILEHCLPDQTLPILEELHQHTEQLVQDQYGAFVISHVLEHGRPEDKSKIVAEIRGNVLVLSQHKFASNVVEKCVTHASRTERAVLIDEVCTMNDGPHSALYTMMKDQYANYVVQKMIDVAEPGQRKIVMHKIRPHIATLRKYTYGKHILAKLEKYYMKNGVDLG
# Procedure, shortened: as §1
# PUM1 PUF domain R4-SCS = PUM1 PUF domain R4-SCS (Homo sapiens, UniProt Q14671 828-1176, N971S;H972C;Q975S)
# Procedure, shortened: as §1
# PUM1 PUF domain R4-SNF = PUM1 PUF domain R4-SNF (Homo sapiens, UniProt Q14671 828-1176, N971S;H972N;Q975F)
# Sequence of PUM1 PUF domain R4-SNF (Q14671 828-1176 N971S/H972N/Q975F): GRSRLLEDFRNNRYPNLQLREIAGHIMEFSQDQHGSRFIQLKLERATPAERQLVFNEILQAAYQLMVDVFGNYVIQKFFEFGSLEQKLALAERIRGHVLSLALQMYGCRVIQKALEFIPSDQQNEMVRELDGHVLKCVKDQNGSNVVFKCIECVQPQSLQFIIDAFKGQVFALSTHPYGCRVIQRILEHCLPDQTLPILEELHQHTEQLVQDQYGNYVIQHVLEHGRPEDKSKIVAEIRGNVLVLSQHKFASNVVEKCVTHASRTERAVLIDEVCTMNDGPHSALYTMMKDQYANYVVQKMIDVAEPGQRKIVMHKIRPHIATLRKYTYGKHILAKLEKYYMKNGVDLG
# Procedure, shortened: as §1
# PUM1 PUF domain R5-MRE = PUM1 PUF domain R5-MRE (Homo sapiens, UniProt Q14671 828-1176, C1007M;Q1011E)
# Procedure, shortened: as §1
# PUM1 PUF domain R4-HNI = PUM1 PUF domain R4-HNI (Homo sapiens, UniProt Q14671 828-1176, N971H;H972N;Q975I)
# Procedure, shortened: as §1
# PUM1 PUF domain R3-ARP = PUM1 PUF domain R3-ARP (Homo sapiens, UniProt Q14671 828-1176, C935A;Q939P)
# Procedure, shortened: as §1
# PUM1 PUF domain R3-IFE = PUM1 PUF domain R3-IFE (Homo sapiens, UniProt Q14671 828-1176, C935I;R936F;Q939E)
# Procedure, shortened: as §1
sequence,measurement,setting,value
GGCUAGAACUAGUGGAUCCCCCGGCGCCCGGCGGCUCGAGCCCGGGUAAGUGUAAAUCGUCUGCAUGCCGCCGGGCGCCAUGCCUGCAGGUCGACUCUAGAAAACAUG,binding signal,PUM1 PUF domain R1-RQQ,3.45 log2 enrichment (interaction score)
same,binding signal,PUM1 PUF domain R1-RNS,2.4 log2 enrichment (interaction score)
same,binding signal,PUM1 PUF domain R1-YAR,6.19 log2 enrichment (interaction score)
GGCUAGAACUAGUGGAUCCCCCGGCGCCCGGCGGCUCGAGCCCGGGUAAGUGUAAAUUGUCUGCAUGCCGCCGGGCGCCAUGCCUGCAGGUCGACUCUAGAAAACAUG,binding signal,PUM1 PUF domain R1-TFE,3.49 log2 enrichment (interaction score)
same,binding signal,PUM1 PUF domain R1-YAR,5.79 log2 enrichment (interaction score)
GGCUAGAACUAGUGGAUCCCCCGGCGCCCGGCGGCUCGAGCCCGGGUAAGUGAAAAUAGUCUGCAUGCCGCCGGGCGCCAUGCCUGCAGGUCGACUCUAGAAAACAUG,binding signal,PUM1 PUF domain R6-AFS,3.01 log2 enrichment (interaction score)
GGCUAGAACUAGUGGAUCCCCCGGCGCCCGGCGGCUCGAGCCCGGGUAAGUGUACAUAGUCUGCAUGCCGCCGGGCGCCAUGCCUGCAGGUCGACUCUAGAAAACAUG,binding signal,PUM1 PUF domain R4-SCS,0.74 log2 enrichment (interaction score)
same,binding signal,PUM1 PUF domain R4-SNF,3.39 log2 enrichment (interaction score)
GGCUAGAACUAGUGGAUCCCCCGGCGCCCGGCGGCUCGAGCCCGGGUAAGUGUGAAUAGUCUGCAUGCCGCCGGGCGCCAUGCCUGCAGGUCGACUCUAGAAAACAUG,binding signal,PUM1 PUF domain R5-MRE,2.77 log2 enrichment (interaction score)
GGCUAGAACUAGUGGAUCCCCCGGCGCCCGGCGGCUCGAGCCCGGGUAAGUGUUAAUAGUCUGCAUGCCGCCGGGCGCCAUGCCUGCAGGUCGACUCUAGAAAACAUG,binding signal,PUM1 PUF domain R5-MRE,0.96 log2 enrichment (interaction score)
GGCUAGAACUAGUGGAUCCCCCGGCGCCCGGCGGCUCGAGCCCGGGUAAGUGUAUAUAGUCUGCAUGCCGCCGGGCGCCAUGCCUGCAGGUCGACUCUAGAAAACAUG,binding signal,PUM1 PUF domain R4-SCS,1.72 log2 enrichment (interaction score)
same,binding signal,PUM1 PUF domain R4-HNI,4.84 log2 enrichment (interaction score)
GGCUAGAACUAGUGGAUCCCCCGGCGCCCGGCGGCUCGAGCCCGGGUAAGUGUAAGUAGUCUGCAUGCCGCCGGGCGCCAUGCCUGCAGGUCGACUCUAGAAAACAUG,binding signal,PUM1 PUF domain R3-ARP,1.52 log2 enrichment (interaction score)
same,binding signal,PUM1 PUF domain R3-IFE,5.39 log2 enrichment (interaction score)
